Reference: the supplement of paper PMC13380429

System: Vero E6 infected with SARS-CoV-2
Experiment: inhibition of SARS-CoV-2 cytopathic effect; higher = more antiviral protection, active = above 15
Conditions: 48 h

Measured: inhibition of SARS-CoV-2 cytopathic effect

O=c1[nH]c(=O)n([C@H]2C[C@H](O)[C@@H](CO)O2)cc1I [idoxuridine]
inactive: 1 nM 1.04% | 8.33 nM -1.19% | 100 nM 2.65% | 833.33 nM -0.31% | 10000 nM -2.33%

COc1cc2ncnc(Nc3cccc(Cl)c3)c2cc1OC [tyrphostin-AG-1478]
active: 10000 nM 17.9%
inactive: 1 nM -0.71% | 8.33 nM -1% | 100 nM -7.3% | 833.33 nM -11.1%

Nc1nccs1 [aminothiazole]
inactive: 1 nM -0.84% | 8.33 nM 1.04% | 100 nM 0.28% | 833.33 nM 2.14% | 10000 nM 1.48%

O=C1CN(/N=C/c2ccc([N+](=O)[O-])o2)C(=O)N1 [nitrofurantoin]
inactive: 1 nM -0.06% | 8.33 nM -0.32% | 100 nM 0.43% | 833.33 nM 0.55% | 10000 nM 1.5%

C=C1CCN([C@H](C)[C@](O)(Cn2cncn2)c2ccc(F)cc2F)CC1 [efinaconazole]
inactive: 1 nM -0.21% | 8.33 nM 1.69% | 100 nM 0.85% | 833.33 nM 0.56% | 10000 nM 2.84%

Cc1ccc(=O)n(-c2ccccc2)c1 [pirfenidone]
inactive: 1 nM 3.93% | 8.33 nM 6.69% | 100 nM 3.96% | 833.33 nM 3.47% | 10000 nM 5.58%

CC[N+](C)(CC)CCOC(=O)C1c2ccccc2Oc2ccccc21 [methantheline]
inactive: 1 nM 7.35% | 8.33 nM 3.87% | 100 nM 1.9% | 833.33 nM -0.21% | 10000 nM 3.41%

CNC(=O)c1cc2c(cn1)[nH]c1ccccc12
inactive: 1 nM 1.51% | 8.33 nM -0.17% | 100 nM 1.17% | 833.33 nM -0.08% | 10000 nM 1.58%

N[C@@H](CCC(=O)N[C@@H](CS)C(=O)NCC(=O)O)C(=O)O [glutathione]
inactive: 1 nM 0.94% | 8.33 nM 0.93% | 100 nM 1.6% | 833.33 nM -0.69% | 10000 nM 1.39%

CC(=O)N(OCc1ccccc1)[C@@H]1c2cc(C#N)ccc2OC(C)(C)[C@H]1O
inactive: 1 nM -4.41% | 8.33 nM -2.98% | 100 nM -6.3% | 833.33 nM 2.7% | 10000 nM 2.53%

Clc1ccc2c(c1)CCc1cccnc1C2=C1CCNCC1 [desloratadine]
inactive: 1 nM 5.47% | 8.33 nM 2% | 100 nM 3.51% | 833.33 nM -0.44% | 10000 nM -5.42%

O=P1(N(CCCl)CCCl)NCCCO1 (stereo not given) [cyclophosphamide]
inactive: 1 nM -3.03% | 8.33 nM 0.27% | 100 nM -0.35% | 833.33 nM -1.65% | 10000 nM 0.46%

CN[C@H]1CC[C@@H](c2ccc(Cl)c(Cl)c2)c2ccccc21
inactive: 1 nM -7.46% | 8.33 nM 3.54% | 100 nM 8.81% | 833.33 nM -0.02% | 10000 nM 12.1%

O=C(O)C(Cl)Cl [dichloroacetate]
inactive: 1 nM 4.14% | 8.33 nM 1.34% | 100 nM 2.35% | 833.33 nM 0.22% | 10000 nM 2.63%

Cc1ccc(S(=O)(=O)NC2c3ccccc3Oc3ccccc32)cc1
inactive: 1 nM -5.59% | 8.33 nM -2.13% | 100 nM -2.17% | 833.33 nM -6.38% | 10000 nM -2.38%

CC(=O)Nc1ccc(O)cc1 [paracetamol]
inactive: 1 nM -0.44% | 8.33 nM 1.77% | 100 nM -0.22% | 833.33 nM 0.33% | 10000 nM -2.2%

COc1ccncc1C(=O)NC(=O)Nc1ccc(-c2ccccc2)c(C(F)(F)F)c1 [S1P1-agonist-III]
inactive: 1 nM -0.34% | 8.33 nM -0.01% | 100 nM -0.43% | 833.33 nM -0.2% | 10000 nM -2.64%

Cc1ccc(NC(=O)C(C)C)cc1C1CCN(Cc2ccc(Oc3ccc(F)c(F)c3)cc2)CC1
inactive: 1 nM -0.1% | 8.33 nM -1.41% | 100 nM -2.07% | 833.33 nM -4.89% | 10000 nM -10.5%

O=C(NC(=O)c1c(F)cccc1Cl)NC1c2ccccc2-c2ccccc21
inactive: 1 nM -0.23% | 8.33 nM -0.67% | 100 nM 1.6% | 833.33 nM 2.13% | 10000 nM 0.4%

CN(C)C[C@H](O)Cn1c2ccc(Br)cc2c2cc(Br)ccc21 (racemic) [wiskostatin]
inactive: 1 nM -2.04% | 8.33 nM -1.61% | 100 nM 0.88% | 833.33 nM -1.26%
active: 10000 nM 57.3%
